# From a collection of fitness landscapes (doi:10.1016/j.celrep.2020.107928)
# In all, about 81,000 sequences were measured (“one-hybrid fitness for binding NBS DNA”: median about -0.1, highest 2% from about 0.36 on). The sample as a whole holds a higher share of the highest values than the screen did.
# B1: Caulobacter ParB omega fusion; a variant is named by its letters at X, in order, B8GW30 (parent)
# chain: MESVVVGEPGMSEGRRGLGRGLSALLGEVDAAPAQAPGEQLGGSREAPIEILQRNPDQPRRTFREEDLEDLSNSIREKGVLQPILVRPSPDTAGEYQIVAGERAWRAAQRAGLKTVPIMVRELDDLAVLEIGIIENVQRADLNVLEEALSYKVLMEKFERTQENIAQTIGKSXSHVANXMRLLXLPDEVQSYLVSGELTAXHARAIAAAADPVALAKQIIEGGLSVRETEALARKAPNLSAGKSKGGRPPRVKDTDTQALESDLSSVLGLDVSIDHRGSTGTLTITYATLEQLDDLCNRLTRGI
# Variants of: B1
# Experiment: one-hybrid fitness for binding NBS DNA (the Noc-binding site; scaled: cognate 1, non-cognate 0); higher = stronger binding
# Settings: with NBS DNA site
# Method in brief: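 On M9-minus-histidine containing 0.1 mM IPTG and 5 mM 3-AT, E. coli USO cells with a HIS3 reporter, site 19 bp from the promoter, grew 48 hours at 37°C to select Caulobacter ParB libraries randomised at four specificity codons. Plasmids from before and after were Illumina-sequenced, with three replicate libraries pooled and variants under 10 reads left out. Fitness is the log change in variant-to-wild-type read ratio, rescaled against cognate and non-cognate.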
row,Variant,one-hybrid fitness for binding NBS DNA
1,IRNN,≤ 0.2
2,MQRC,≤ 0.2
3,NLPG,≤ 0.2
4,DKKR,≤ 0.2
5,QKVN,≤ 0.2
6,QKVS,0.32
7,QKKF,0.294
8,QKKR,1
9,QKVR,0.423
10,NTIC,≤ 0.2
11,EQRE,≤ 0.2
12,TGAR,≤ 0.2
13,GMCV,≤ 0.2
14,RSHH,≤ 0.2
15,RLHP,≤ 0.2
16,RSHS,0.47
17,RFHS,0.275
18,RCHS,0.577
19,RMHD,≤ 0.2
20,RLHH,≤ 0.2
21,RMHS,0.486
22,RPHS,≤ 0.2
23,RMHN,≤ 0.2
24,RSHP,≤ 0.2

row,Variant,one-hybrid fitness for binding NBS DNA
1,RLHS,0.462
2,CMKS,≤ 0.2
3,HSMS,≤ 0.2
4,YEDC,≤ 0.2
5,VNHL,≤ 0.2
6,HDMN,≤ 0.2
7,VQAT,≤ 0.2
8,RKHS,0.624
9,RKHN,≤ 0.2
10,RAHS,0.482
11,RKHD,≤ 0.2
12,RAHN,≤ 0.2
13,RAHD,≤ 0.2
14,FLVC,≤ 0.2
15,LRGC,≤ 0.2
16,IPDS,≤ 0.2
17,QWHR,0.288
18,QTHK,0.293
19,QSHP,≤ 0.2
20,QCHR,0.742
21,QPHR,≤ 0.2
22,QSHD,≤ 0.2
23,QIHD,≤ 0.2
24,QTHM,0.296

row,Variant,one-hybrid fitness for binding NBS DNA
1,QIHC,≤ 0.2
2,QTHR,0.877
3,QIHR,0.493
4,QSHR,0.578
5,QLFV,≤ 0.2
6,PASW,≤ 0.2
7,QHPW,≤ 0.2
8,TKDT,≤ 0.2
9,KAAR,≤ 0.2
10,VHKI,≤ 0.2
11,VRNY,≤ 0.2
12,SPES,≤ 0.2
13,PIPY,≤ 0.2
14,DLRT,≤ 0.2
15,HALK,≤ 0.2
16,LKPH,≤ 0.2
17,ECKC,≤ 0.2
18,PADW,≤ 0.2
19,EYHR,≤ 0.2
20,CRTW,≤ 0.2
21,QTPT,0.418
22,QPPT,≤ 0.2
23,QSPT,0.276
24,QTPP,≤ 0.2

row,Variant,one-hybrid fitness for binding NBS DNA
1,QTPH,≤ 0.2
2,QAIT,0.291
3,QTIT,0.522
4,QCPT,0.382
5,QLIT,0.287
6,RCQW,≤ 0.2
7,IHRR,≤ 0.2
8,QHVR,0.379
9,QHVS,0.221
10,QHVP,≤ 0.2
11,NHKR,0.202
12,DHKR,≤ 0.2
13,QHKR,1.03
14,LTLF,≤ 0.2
15,YIRF,≤ 0.2
16,KAST,≤ 0.2
17,GTAV,≤ 0.2
18,KKDR,≤ 0.2
19,KKRR,0.47
20,DCRR,0.416
21,KMYR,≤ 0.2
22,KMRR,0.398
23,KTYR,≤ 0.2
24,KKYR,≤ 0.2

row,Variant,one-hybrid fitness for binding NBS DNA
1,DSRR,≤ 0.2
2,DPRR,≤ 0.2
3,KMDR,≤ 0.2
4,KTRR,0.541
5,KTDR,≤ 0.2
6,QEHI,≤ 0.2
7,GLEC,≤ 0.2
8,KISR,≤ 0.2
9,NLTF,≤ 0.2
10,IPIE,≤ 0.2
11,AYRA,≤ 0.2
12,LADD,≤ 0.2
13,DHMR,≤ 0.2
14,RSEM,≤ 0.2
15,KIPV,≤ 0.2
16,AVRD,≤ 0.2
17,ISPK,≤ 0.2
18,CECG,≤ 0.2
19,HLGA,≤ 0.2
20,KHQR,≤ 0.2
21,KSRR,0.343
22,KPRR,≤ 0.2
23,KQRR,0.416
24,KQYR,≤ 0.2

row,Variant,one-hybrid fitness for binding NBS DNA
1,KHYR,≤ 0.2
2,NQRR,≤ 0.2
3,KCRR,0.46
4,KHRR,0.367
5,PLRA,≤ 0.2
6,YGEG,≤ 0.2
7,NPWT,≤ 0.2
8,YGMG,≤ 0.2
9,ETAK,≤ 0.2
10,RFQF,≤ 0.2
11,NMWY,≤ 0.2
12,NYHG,≤ 0.2
13,ANWC,≤ 0.2
14,AQQE,≤ 0.2
15,RMVS,0.29
16,RSKH,0.357
17,RCKH,0.403
18,RPKH,≤ 0.2
19,RMKH,0.402
20,RMKN,≤ 0.2
21,RMKP,≤ 0.2
22,RMKS,0.598
23,RMKD,≤ 0.2
24,CHSP,≤ 0.2

row,Variant,one-hybrid fitness for binding NBS DNA
1,DPDC,≤ 0.2
2,RVHT,0.487
3,RVHP,≤ 0.2
4,RVHM,≤ 0.2
5,RVHY,≤ 0.2
6,RVHH,≤ 0.2
7,RVHD,≤ 0.2
8,RVHS,0.461
9,RVAT,0.383
10,RVHN,≤ 0.2
11,RVFT,0.271
12,RVAS,0.358
13,RVHR,0.484
14,GNNW,≤ 0.2
15,HSLW,≤ 0.2
16,SLMG,≤ 0.2
17,ACAR,≤ 0.2
18,KRNK,≤ 0.2
19,SCKG,≤ 0.2
20,SRHE,≤ 0.2
21,IGMS,≤ 0.2
22,LVKR,≤ 0.2
23,RVQD,≤ 0.2
24,RVQP,≤ 0.2

row,Variant,one-hybrid fitness for binding NBS DNA
1,RVPT,≤ 0.2
2,RVQT,0.438
3,RVYT,0.357
4,RVRT,0.631
5,QQQI,≤ 0.2
6,DRRL,≤ 0.2
7,MTMS,≤ 0.2
8,RRCH,0.382
9,RRCG,0.296
10,RRCN,0.248
11,RRCD,≤ 0.2
12,RRCP,≤ 0.2
13,RRCS,0.642
14,SSEH,≤ 0.2
15,RSQN,≤ 0.2
16,RKQS,0.543
17,RTQS,0.459
18,RKQD,≤ 0.2
19,RKQN,≤ 0.2
20,RSQD,≤ 0.2
21,RHQS,0.455
22,RTQH,≤ 0.2
23,RSQS,0.433
24,RHQN,≤ 0.2

row,Variant,one-hybrid fitness for binding NBS DNA
1,RHQH,≤ 0.2
2,RTQD,≤ 0.2
3,YQLE,≤ 0.2
4,WLLP,≤ 0.2
5,PIRG,≤ 0.2
6,RLRW,≤ 0.2
7,TAYQ,≤ 0.2
8,ARIK,≤ 0.2
9,ACVN,≤ 0.2
10,VRHN,≤ 0.2
11,IRAF,≤ 0.2
12,KMGK,≤ 0.2
13,VQSE,≤ 0.2
14,DNKI,≤ 0.2
15,DLTY,≤ 0.2
16,WNVE,≤ 0.2
17,RLQS,0.382
18,RCQS,0.474
19,RMQS,0.409
20,RDQS,≤ 0.2
21,RLQH,≤ 0.2
22,RMQH,≤ 0.2
23,RLQP,≤ 0.2
24,RPQS,≤ 0.2

row,Variant,one-hybrid fitness for binding NBS DNA
1,RMQN,≤ 0.2
2,RAQN,≤ 0.2
3,RAQD,≤ 0.2
4,RAQS,0.416
5,PCVC,≤ 0.2
6,NLCG,≤ 0.2
7,TPCN,≤ 0.2
8,RCCC,≤ 0.2
9,VASN,≤ 0.2
10,HSTM,≤ 0.2
11,SDNA,≤ 0.2
12,FLCR,≤ 0.2
13,WDPR,≤ 0.2
14,GLGG,≤ 0.2
15,RFGR,0.23
16,RCGR,0.523
17,RPGR,≤ 0.2
18,RSGR,0.459
19,RSGH,≤ 0.2
20,RSGP,≤ 0.2
21,HRAM,≤ 0.2
22,FIVS,≤ 0.2
23,DFTV,≤ 0.2
24,TRRS,0.38

row,Variant,one-hybrid fitness for binding NBS DNA
1,TRRN,≤ 0.2
2,TCRT,≤ 0.2
3,TRNT,0.459
4,TRVT,≤ 0.2
5,TRYT,0.334
6,TCKT,≤ 0.2
7,TRDT,≤ 0.2
8,TRRT,0.526
9,TCNT,≤ 0.2
10,TRKT,0.578
11,TRYS,≤ 0.2
12,PANE,≤ 0.2
13,KSQQ,≤ 0.2
14,NCPT,≤ 0.2
15,FMKS,≤ 0.2
16,QNLL,≤ 0.2
17,SKPR,≤ 0.2
18,CSPY,≤ 0.2
19,QVAP,≤ 0.2
20,QRAR,1.01
21,QRFR,0.865
22,QRFF,≤ 0.2
23,NRAR,≤ 0.2
24,DRAR,≤ 0.2

row,Variant,one-hybrid fitness for binding NBS DNA
1,IFSI,≤ 0.2
2,RYTI,≤ 0.2
3,HQWA,≤ 0.2
4,NIMG,≤ 0.2
5,QPQT,≤ 0.2
6,QAQT,0.364
7,QDQT,≤ 0.2
8,QCQT,0.526
9,QTQC,0.239
10,QKQC,≤ 0.2
11,QTQT,0.577
12,QSQT,0.411
13,QKQT,0.578
14,QKQF,≤ 0.2
15,QTQG,≤ 0.2
16,QHQT,0.363
17,FPTH,≤ 0.2
18,SIGR,≤ 0.2
19,LNNM,≤ 0.2
20,TFLV,≤ 0.2
21,QLGE,≤ 0.2
22,CTTF,≤ 0.2
23,YCLC,≤ 0.2
24,SKES,≤ 0.2

row,Variant,one-hybrid fitness for binding NBS DNA
1,QLQN,≤ 0.2
2,QLQT,0.37
3,QLQP,≤ 0.2
4,MYYS,≤ 0.2
5,HTKF,≤ 0.2
6,FQTK,≤ 0.2
7,QAKM,0.392
8,QRVM,0.265
9,QRKM,0.557
10,QCKM,0.464
11,QTWM,≤ 0.2
12,QTVM,≤ 0.2
13,QSKM,0.362
14,QAYM,≤ 0.2
15,QTKM,0.563
16,QPKM,≤ 0.2
17,QAVM,≤ 0.2
18,QIKM,0.249
